The source of these data is PubChem BioAssay.

Assay [1] can be described thus: blockers of polyQ-driven CASP3 activation – cell-based (AID 1583). The note with it: polyglutamine-induced caspase-3 activation, cell assay; stronger effect = higher value;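 tested at 10 µM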.
Assay [2] in a line: yeast 75Q aggregation reduction – 75Q-TubU reporter (AID 1593). The note with it: Yeast 75Q polyglutamine aggregation reporter.
The nature of assay [3]: restoration of touch response, mutant HTT neurons – whole organism, C. elegans mechanosensory neurons, N-terminal huntingtin (AID 1599). The note with it: C. elegans polyQ-huntingtin mechanosensory neurons, stronger effect = higher value.
A short description of assay [4]: blockers of cytochrome c efflux from mitochondria – biochemical, purified mitochondria (AID 1603).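 Also: mouse liver mitochondria challenged with calcium chloride; signal normalized to the plate average as 100%.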 Particulars: stronger effect = lower value.
Assay [5] is described as follows: polyglutamine aggregate formation blockers (AID 1604). Particulars: polyglutamine-induced protein aggregation inhibition assay; stronger effect = higher value; tested at 2.5 µM.
Assay [6] in a line: glutamate transport activators, MN-1 cells, MN-1 cell line (AID 1612).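 Also: tested at 1 µM final; 0% = mean of DMSO vehicle wells on each plate; positive means more glutamate uptake than control and negative means less.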 The note with it: MN-1 motor neuron cells, stronger effect = higher value.
Assay [7] can be described thus: GFP-Q80 aggregate reduction, neuronal-like cells, cell-based, NGF-treated PC12, GFPQ80 (AID 1614).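 Also: lower means fewer inclusions and 0 means no inclusions at all.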 The note with it: PC12 NGF-treated GFP-polyQ80 inclusion reduction.
The nature of assay [8]: 75Q-TubH aggregate inhibition, S. cerevisiae, yeast (AID 1616). The note with it: S. cerevisiae 75Q-TubH polyglutamine aggregation suppression; stronger effect = higher value.
The nature of assay [9]: P. berghei load reduction in hepatocytes – cell-based, HepG2, luciferase luminescence, HepG2 viability, primary screen (AID 624349; in the data active = parasite load remaining mostly below about 12%, no sharp cut-off; inactive = mostly above about 10%;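 also: 100% = mean of DMSO negative control wells on the same plate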). The note with it: P. berghei liver stage in HepG2, luciferase luminescence, concentration not given here; parasite load remaining: stronger effect = lower value; viability: measured here: HepG2 viability without parasites.
Assay [10] is described as follows: EMT-state selective cytotoxicity in co-culture – imaging, PC-3E GFP, TEM4-18 mCherry, primary screen (AID 1345086).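 As to all read-outs here: cells exposed to compound for 72 h before imaging.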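 As to red/green cell ratio (normalised): normalised mesenchymal count divided by normalised epithelial count so high means epithelial killing.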 Particulars: PC-3E GFP / TEM4-18 mCherry co-culture, imaging cell counts, at 1 µM; for red/green cell ratio (normalised): actives lie on both sides, counts scaled to control wells, 1 = unselective.
Assay [11] deals with Mitogen-activated protein kinase 7 (Homo sapiens) (UniProt Q13164). The assay can be described thus: Gal4-ERK5 driven luciferase induction – cell-based, HTS, primary screen (AID 1508626;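 active = luciferase signal above three times the same-plate solvent-only control wells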;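 also: luciferase driven by Gal4-ERK5 fusion binding five Gal4 sites before minimal TATA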). Particulars: HeLa Gal4-ERK5 transactivation, 18 h, at 5 µM, stronger effect = higher value.
Assay [12] relates to Hepatitis C virus NS3 helicase. The assay can be described thus: blockers of NS3h binding to ssDNA – biochemical, fluorescence polarization, LOPAC1280 library, primary screen (AID 687035; in the data active = inhibition above about 37%). The note with it: Purified HCV NS3 helicase, Cy5-dT15 ssDNA binding fluorescence polarization; stronger effect = higher value; concentration not given here. (In general: In fluorescence polarisation assays a small probe gives low polarisation when free and higher when bound to something large.)

A short description of assay [13]: compounds altering Cy5-DNA-NS3h complex signal – biochemical, LOPAC1280, artefact control for HCV NS3 helicase inhibitor project (AID 687037; call rule not given here). Particulars: Cy5-DNA-NS3h complex fluorescence interference counterscreen. Background: A counterscreen serves to expose hits that act by an unwanted route or on another target.
The subject of assay [14] is Aerobactin synthetase IucA (Klebsiella pneumoniae). The assay can be described thus: inhibition of K. pneumoniae IucA enzyme – biochemical, Tocris library, absorbance (AID 1345561; call rule not given here;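 also: 100% = enzyme without compound and 0% = no enzyme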). The note with it: purified IucA enzyme assay, absorbance (OD) read-out; stronger effect = lower value;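 tested at 8 µM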.
Assay [15] is described as follows: viability loss in pontine glioma line – cell-based, SU-DIPG-XVII, MIPE5.0, CellTiter-Glo, qHTS, dose response (AID 1347060; cut-off not given, nearly all actives have AC50 up to about 26 µM). Particulars: CellTiter-Glo ATP luminescence.
Assay [16] in a line: viability loss in pontine glioma line – cell-based, SU-DIPG-XIII, MIPE4.0, CellTiter-Glo, qHTS, dose response (AID 1347061; cut-off not given, nearly all actives have AC50 up to about 37 µM;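 also: cells exposed to compound for 48 hours before readout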). Particulars: CellTiter-Glo ATP luminescence. In general terms: ATP-based viability assays read luminescence as a measure of living cells.
Assay [17] is described as follows: viability loss in pontine glioma line – cell-based, JHH-DIPG-1, MIPE4.0, CellTiter-Glo, qHTS, dose response (AID 1347062; cut-off not given, nearly all actives have AC50 up to about 27 µM). The note with it: JHH-DIPG-1 viability, CellTiter-Glo ATP luminescence.
A short description of assay [18]: viability loss in pontine glioma line – cell-based, SU-DIPG-IV, MIPE4.0, CellTiter-Glo, qHTS, dose response (AID 1347063; cut-off not given, nearly all actives have AC50 up to about 30 µM;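 also: compound exposure lasted 48 hours before the viability readout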). The note with it: CellTiter-Glo ATP luminescence.
Assay [19] in a line: viability loss in pontine glioma line – cell-based, SU-DIPG-XIII, MIPE5.0, CellTiter-Glo, qHTS, dose response (AID 1347064; cut-off not given, nearly all actives have AC50 up to about 23 µM). Particulars: CellTiter-Glo ATP luminescence.
The nature of assay [20]: viability loss in pontine glioma line – cell-based, SU-DIPG-XXV, MIPE5.0, CellTiter-Glo, qHTS, dose response (AID 1347065; cut-off not given, nearly all actives have AC50 up to about 26 µM;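 also: cells exposed to compound for 48 hours before ATP readout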). The note with it: CellTiter-Glo ATP luminescence.
The nature of assay [21]: growth inhibition of DIPG cells – cell-based, MIPE4.0 library, CellTiter-Glo luminescence, qHTS (AID 1347066; cut-off not given, nearly all actives have AC50 up to about 30 µM;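 also: cells exposed to compound for 48 hours before readout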). Particulars: SU-DIPG-VI viability, CellTiter-Glo ATP luminescence.
Assay [22] in a line: JHH-DIPG-1 glioma cell viability, MIPE5.0 library, CellTiter-Glo luminescence, qHTS (AID 1347067; cut-off not given, nearly all actives have AC50 up to about 26 µM;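 also: cells exposed to compound for 48 hours before readout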). The note with it: JHH-DIPG-1 glioma viability, CellTiter-Glo ATP luminescence.
The nature of assay [23]: growth inhibition of DIPG cells – cell-based, MIPE5.0 library, qHTS (AID 1347068; cut-off not given, nearly all actives have IC50 up to about 30 µM). The note with it: SU-DIPG-XXV viability.
Assay [24] can be described thus: compounds altering HSF1 focus formation in cells – imaging, Selleck Cancer Library (AID 1347162; in the data active = plate-normalised HSF1 focus index below about 0.46). The note with it: human cells, HSF1 nuclear foci imaging, at 10 µM; SSMD: measured here: HSF1 foci SSMD mean; cell count: measured here: cell number; plate-normalised HSF1 focus index: stronger effect = lower value.
Assay [25] can be described thus: blockers of cellular phospholipid synthesis – cell-based, LOPAC library, screen 4, primary screen (AID 1347384; call rule not given here). The note with it: animal cells, phospholipid biosynthesis inhibition screen; at 10 µM.
Assay [26] can be described thus: MELAS cybrid and Rieske KO viability enhancers – cell-based, MELAS cybrids, Rieske KO mouse fibroblasts, CellTiter-Glo, primary screen (AID 1508586;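 active = mean z-score across replicates of 1.96 or higher in either the MELAS or the Rieske mutant cell line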;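 also: z relative to plate mean and SD of compound and empty wells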). Particulars: low glucose.
The nature of assay [27]: galactose survival enhancers in mitochondrial complex I cybrids – cell-based, galactose medium, ATP luminescence, primary screen (AID 1645843;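 active = z-score of at least 1.8 in each of two replicates, scored against plate mean and spread of sample wells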;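 also: positive z means more ATP and so rescue of galactose-driven cybrid death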). Particulars: complex I mutant cybrid cells, 72 h, stronger effect = higher value.
Assay [28] in a line: viability loss with induced miR-34 in A549 – imaging, A549 dox-inducible miR-34, nuclei and caspase counts, primary screen (AID 1347080;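 active = compounds whose cell count with miR-34 switched on is under 0.7 times the count with it off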). Particulars: A549 miR-34 inducible, Hoechst nuclei count, 48 h.
[29] abbreviates: measured here: epithelial PC-3E GFP cell survival.
Setting [30] is: measured here: mesenchymal TEM4-18 mCherry cell survival.

Values joined by “and” are separate entries in the source; they are usually repeats but may differ in a detail not shown here. Equal entries are not always repeated. Records with an inconclusive call do not appear. For part of these data: Measured potencies and affinities stand elsewhere. Active and inactive are the calls of the source.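 The calls were made as follows, unless noted: active = compounds killing one labelled cell type while sparing the other, by normalised counts and ratio limits, not self-fluorescent; inactive = the rest.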

Sequence of Mitogen-activated protein kinase 7 (Homo sapiens) (Q13164 whole entry, looked up, the tested form may be a part): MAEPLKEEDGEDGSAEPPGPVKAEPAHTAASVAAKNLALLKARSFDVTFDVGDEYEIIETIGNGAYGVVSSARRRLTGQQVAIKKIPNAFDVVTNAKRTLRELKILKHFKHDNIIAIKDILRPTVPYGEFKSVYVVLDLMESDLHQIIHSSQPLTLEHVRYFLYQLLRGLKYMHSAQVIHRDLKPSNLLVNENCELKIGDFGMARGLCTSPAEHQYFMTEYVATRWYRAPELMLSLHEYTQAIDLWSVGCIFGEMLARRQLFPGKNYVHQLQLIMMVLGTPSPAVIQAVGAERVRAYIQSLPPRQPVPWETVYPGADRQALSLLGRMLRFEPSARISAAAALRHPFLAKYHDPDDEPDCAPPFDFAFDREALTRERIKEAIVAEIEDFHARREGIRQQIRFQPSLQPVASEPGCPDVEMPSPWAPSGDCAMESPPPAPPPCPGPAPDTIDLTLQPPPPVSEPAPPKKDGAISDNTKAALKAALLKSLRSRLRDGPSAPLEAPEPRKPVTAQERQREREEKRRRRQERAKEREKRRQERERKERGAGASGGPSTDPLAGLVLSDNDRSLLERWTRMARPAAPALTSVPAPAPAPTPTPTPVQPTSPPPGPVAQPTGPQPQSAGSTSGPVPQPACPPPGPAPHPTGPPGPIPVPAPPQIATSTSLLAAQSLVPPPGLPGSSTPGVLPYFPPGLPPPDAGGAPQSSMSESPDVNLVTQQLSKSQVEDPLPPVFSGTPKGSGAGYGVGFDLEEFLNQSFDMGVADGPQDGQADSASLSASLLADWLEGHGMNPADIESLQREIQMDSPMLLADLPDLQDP

Usually inhibition stands for the drop in the measured response relative to a control, in per cent. In general, viability refers to a per cent measure of how many cells are alive, often set against a control. `C=C(C)[C@H]1CC=C(C(=O)O)CC1`: the inhibition in [1] came out at 10.7%. Further, the score in assay [2] came out at 0.26. In assay [3], this molecule returned a rescue above control of -1.74. Besides, the cytochrome c release ratio in assay [4] came to 0.96. In addition, the inhibition of aggregation in assay [5] was -3.17%. Moreover, the glutamate uptake change in [6] was -7.46%. The molecule also showed an inclusion score in [7] of 2. The molecule also gave an aggregation suppression score in [8] of 0.107. In assay [9], the parasite load remaining was 101% (inactive) and the viability was determined as 69.4%. Besides, the red/green cell ratio (normalised) in [10] was 0.84 (inactive). Further, in [10] (setting [29]), the normalised cell number was determined as 1.08. This molecule displayed a normalised cell number in assay [10] (setting [30]) of 0.92. Moreover, the luciferase signal in assay [11] is 24 AU (inactive).
For `NC(Cc1ccc(F)cc1)C(=O)O` (centres undefined), in assay [1], the inhibition stood at 10.4%. In addition, the score in [2] came out at 1.23. The molecule further returned a rescue above control in assay [3] of 3.95. The cytochrome c release ratio in assay [4] came out at 0.78. The inhibition of aggregation in assay [5] turned out to be 75%. Moreover, the glutamate uptake change in assay [6] is 15.5%. This molecule showed an inclusion score in [7] of 2. This molecule also registered an aggregation suppression score in assay [8] of 1.47. The red/green cell ratio (normalised) in assay [10] was 0.96 (inactive). Besides, the normalised cell number in [10] (setting [29]) worked out at 0.88; in [10] (setting [30]), 0.84. The luciferase signal in assay [11] is 100 AU (inactive).
For the molecule `NC[C@@H]1O[C@H](O[C@@H]2[C@@H](CO)OC(O[C@@H]3[C@@H](O)[C@H](N)C[C@H](N)[C@H]3O[C@H]3O[C@H](CO)[C@@H](O)[C@H](O)[C@H]3N)[C@@H]2O)[C@H](N)[C@@H](O)[C@@H]1O` (some centres undefined), in assay [9], the parasite load remaining was 141% (inactive) and the viability is 87.6%. In addition, in assay [10], the red/green cell ratio (normalised) is 1.21 (inactive). In assay [10] (setting [29]), this molecule returned a normalised cell number of 0.93. For the same molecule, the normalised cell number in [10] (setting [30]) came out at 1.13.
For `CC(=O)Oc1ccc2c(c1)CCC1C2CC[C@]2(C)C(=O)CCC12` (some centres undefined), in that order: 88.9% (inactive), 66.4%, 0.81 (inactive), 1.27 and 1.03.
With `C1CCN2C[C@H]3C[C@H](CN4CCCC[C@@H]34)[C@H]2C1`, the inhibition in assay [1] is -43.7%. This molecule also yielded a score in assay [2] of 1.18. The molecule also returned a rescue above control in assay [3] of -2.03. In assay [4], the cytochrome c release ratio is 1.05. Besides, the inhibition of aggregation in assay [5] turned out to be 26.9%. Moreover, in assay [6], the glutamate uptake change came to 8.14%. This molecule had an inclusion score in assay [7] of 2. This molecule also displayed an aggregation suppression score in assay [8] of 1.49. Moreover, the red/green cell ratio (normalised) in assay [10] was 1.01 (inactive). In addition, the results for the normalised cell number in assay [10] (setting [29]) and in [10] (setting [30]) were 1.18 and 1.19, respectively.
For the molecule `CC1(C)C2CC[C@]3(C)C(C(=O)C=C4[C@H]5C[C@@](C)(C(=O)O)CC[C@]5(C)CC[C@]43C)[C@@]2(C)CC[C@@H]1O` (some centres undefined), the inhibition in [1] is -22.8%. In [2], this molecule yielded a score of 2.14. The molecule also had a rescue above control in assay [3] of 0.7. The cytochrome c release ratio in assay [4] amounted to 1.2. Besides, in assay [5], the inhibition of aggregation amounted to 25.5%. The glutamate uptake change in assay [6] was -60.4%. Also, in [7], the inclusion score was found to be 2. Moreover, the aggregation suppression score in assay [8] amounted to 0.949. Further, in [10], the red/green cell ratio (normalised) is 1.07 (inactive). In addition, the normalised cell number in [10] (setting [29]) came out at 1.03; in [10] (setting [30]), 1.11.
For `Nc1ccn(C2O[C@H](CO)[C@@H](O)[C@H]2O)c(=O)n1` (some centres undefined), in assay [1], the inhibition was found to be 22%. This molecule showed a score in assay [2] of 1.09. The rescue above control in assay [3] is -6.6. Further, in assay [4], the cytochrome c release ratio is 1.18. The inhibition of aggregation in assay [5] amounted to 63.9%. For the same molecule, the glutamate uptake change in assay [6] was 6.93%. For the same molecule, in [7], the inclusion score came to 2. In assay [8], this molecule displayed an aggregation suppression score of 1.06. Moreover, the red/green cell ratio (normalised) in assay [10] is 1.13 (inactive). Further, the normalised cell number in [10] (setting [29]) amounted to 1.06; in [10] (setting [30]), 1.19.
A word on the remaining activity: it is the signal under treatment as a percentage of the control signal. Take `O=C(O)CCc1ccc(NCc2cccc(Oc3ccccc3)c2)cc1`: the inhibition in assay [12] was 0% (inactive). Further, in [13], the fluorescence ratio (interference) was 1 (inactive). Besides, the remaining activity in assay [14] is 92.7% (inactive). Also, the molecule was called inactive in [15], in [16], in [17], in assay [18], in assay [19] and in assay [20]. For the same molecule, the result in assay [21], in [22], in assay [23] and in [25] was inactive. The molecule also came in with an SSMD in [24] of 3.5. This molecule also registered a cell count in [24] of 6830. Besides, the plate-normalised HSF1 focus index in assay [24] is 1.21 (inactive). The z-score in assay [26] (MELAS cybrid survival, CellTiter-Glo 48 h, stronger effect = higher value) was -0.374 (inactive); in assay [26] (Rieske KO mouse fibroblast survival, CellTiter-Glo 72 h) it was 0.82; in assay [27], 0.215 (inactive) and -0.155 (inactive).
Consider `COc1ccc([C@@H]2CNC(=O)C2)cc1OC1CCCC1`, for which, in [14], the remaining activity is 102% (inactive). The call in assay [15], in assay [17], in assay [19], in assay [22] and in [23] was inactive. The fold change in assay [28] (stronger effect = lower value, cell number ratio, induced over uninduced) was 0.954 (inactive); in assay [28] (measured here: relative caspase fold change +Dox/-Dox) it was 0.878. Also, the cell count came out at 8940 in [28] (measured here: total cells with miR-34 induction, stronger effect = lower value) and 9370 in [28] (measured here: total cells without miR-34 induction). Moreover, the z-score in [27] is -0.11 (inactive).
